Where a name gives a salt, the structure may show the parent alone. ± gives the uncertainty stated by the source.

The test system of this assay is NCC-PMP1-C1. Kind of assay: cell viability relative to DMSO control; higher = less growth inhibition. As to conditions: 10 µM; 72 h. The method, then:
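NCC-PMP1-C1 pseudomyxoma peritonei cells were seeded in 384-well plates coated with Matrigel and MEF (1e4 cells). Viability was read after 72 h by CCK-8 and expressed as % of the DMSO control, mean ± SD of duplicates.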
In the case of `CCN(CC)CCOc1ccc(C(=C(Cl)c2ccccc2)c2ccccc2)cc1` [Clomifene citrate], the cell viability is -6.65 ± 0.33%.

As to `CN(C)C/C=C/C(=O)Nc1cc2c(Nc3ccc(F)c(Cl)c3)ncnc2cc1O[C@H]1CCOC1` [Afatinib (BIBW2992)], the cell viability is 12.4 ± 2.3%.

Consider `COc1ccc2[nH]c([S@@+]([O-])Cc3ncc(C)c(OC)c3C)nc2c1` [Esomeprazole Sodium], for which the cell viability came out at 108 ± 1.5%.

With `C#Cc1cccc(Nc2ncnc3cc(OCCOC)c(OCCOC)cc23)c1` [Erlotinib], the cell viability turned out to be 66.7 ± 5.8%.

Regarding `CC[C@H](Nc1ncnc2[nH]cnc12)c1nc2cccc(F)c2c(=O)n1-c1ccccc1` [CAL-101 (Idelalisib, GS-1101)], the cell viability worked out at 73.5 ± 9.8%.

Regarding `C#Cc1cccc(Nc2ncnc3cc(OCCOC)c(OCCO)cc23)c1`, the cell viability was found to be 49.1 ± 7.9%.

For `CC(=O)Oc1ccccc1C(=O)O` [Aspirin], the cell viability stood at 110 ± 4.8%.

As for `CO[C@H]1C[C@@H]2CC[C@@H](C)[C@@](O)(O2)C(=O)C(=O)N2CCCC[C@H]2C(=O)O[C@H]([C@H](C)C[C@@H]2CC[C@@H](OC(=O)C(C)(CO)CO)[C@H](OC)C2)CC(=O)[C@H](C)/C=C(\C)[C@@H](O)[C@@H](OC)C(=O)[C@H](C)C[C@H](C)/C=C/C=C/C=C/1C`, the cell viability turned out to be 155 ± 67%.

For the compound `COc1cc2nccc(Oc3ccc(NC(=O)C4(C(=O)Nc5ccc(F)cc5)CC4)cc3)c2cc1OC`, the cell viability was 48.9 ± 2.8%.

On to `CS(=O)(=O)OCCCCOS(C)(=O)=O` [Busulfan], for which the cell viability was determined as 121 ± 7.5%.

Regarding `COC(=O)N[C@H](C(=O)N[C@@H](Cc1ccccc1)[C@@H](O)CN(Cc1ccc(-c2ccccn2)cc1)NC(=O)[C@@H](NC(=O)OC)C(C)(C)C)C(C)(C)C` [Atazanavir Sulfate], the cell viability came to 109 ± 1.1%.

Broadly, the cell viability is a read-out of living cells in per cent, often relative to untreated cells.

(Values after the supplement of paper PMC8877412.)
